# Data reported in PubChem BioAssay.
# The source made the active and inactive calls.
# Columns and labels:
# [1] = test system: Human papillomavirus type 1a protein E7 (residues 44-93); experiment: small molecules binding HPV E7 44-93 – biochemical, small-molecule microarray, residues 44-93, 635 nm fluorescence, primary screen (AID 1108); details: fluorescence 635 nm, higher = more signal;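 further: E7 fragment applied at 1 µg/mL in TBST for 1 h at 4 C; score combines spot fluorescence with its signal to noise ratio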
# [2] = hepatitis C replication reporter changes, two-sided – Huh7 cells, luciferase reporter, HCV replication inhibitor project, primary screen (AID 1109); details: Huh7 HCV replicon luciferase reporter, 48 h; higher = more signal;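 further: huh7 hepatoma cells harbouring a luciferase neomycin HCV replicon reporter; luciferase luminescence as measure of HCV replicon replication; test concentration not given here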
# [3] = target: Left-right determination factor 2 (Homo sapiens) (UniProt O00292); experiment: small molecules binding LEFTY2 protein – biochemical, small-molecule microarray, 635 nm fluorescence scan, primary screen (AID 1110); details: higher = more signal
# [4] = target: Calmodulin-1 (Homo sapiens) (UniProt P0DP23); experiment: small molecules binding calmodulin-1 with EGTA – biochemical, small-molecule microarray, Cy5-labelled CALM1, profiling panel (AID 1111); details: Cy5-CALM1 binding fluorescence, higher = more signal;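 further: labelled calmodulin applied in Tris saline Tween buffer holding calcium plus EGTA and DTT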
# [5] = target: Calmodulin-1 (Homo sapiens) (UniProt P0DP23); experiment: small molecules binding Ca-loaded calmodulin-1 – biochemical, small-molecule microarray, Cy5-labelled CALM1, plus calcium, artefact control for SMM control-protein annotation, profiling panel (AID 1112); details: Cy5-CALM1 binding fluorescence, higher = more signal;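 further: score merges spot fluorescence with signal to noise from triplicate slides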
# [6] = probe aWnt5a binding to arrayed compounds – biochemical, biotinylated probe, 635/667 nm fluorescence, primary screen (AID 1113); details: small-molecule microarray, higher = more signal;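 further: score merges 667 nm fluorescence intensity with signal-to-noise per printed feature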
# [7] = probe aShh binding to arrayed compounds – biochemical, biotinylated probe, 635/667 nm fluorescence, primary screen (AID 1114); details: small-molecule microarray, higher = more signal;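 further: probe is biotin-labelled aShh protein from a stem cell growth factor screen; measures binding of labelled protein to compounds printed on the slide; score merges feature fluorescence at 667 nm with signal-to-noise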
# [8] = probe aNog binding to arrayed compounds – biochemical, biotinylated probe, 635/667 nm fluorescence, primary screen (AID 1115); details: small-molecule microarray, higher = more signal;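 further: probe is biotinylated aNog protein used at 0.15 µg/mL for 1 h at 4 C; z-score combines 667 nm fluorescence of each spot with its signal to noise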
# [9] = target: Torsin-1A-interacting protein 1 (Homo sapiens) (UniProt Q5JTV8); experiment: compound microarray binding of lysate hLAP1 – cell lysate, small-molecule microarray, COS7 lysate, 635/667 nm fluorescence, primary screen (AID 1116); details: 635 nm fluorescence, higher = more signal
# [10] = target: Alpha-bungarotoxin (Bungarus multicinctus) (UniProt P60615); experiment: compounds binding labelled alpha-BTX control protein – biochemical, small-molecule microarray, Alexa647 label, 635/667 nm fluorescence, artefact control for SMM control protein annotation, profiling panel (AID 1117); details: alpha-BTX-A647 binding fluorescence, higher = more signal
# [11] = target: Albumin (Bos taurus) (UniProt P02769); experiment: compounds binding labelled BSA control protein – biochemical, small-molecule microarray, Alexa647 label, 635/667 nm fluorescence, artefact control for SMM control protein annotation, profiling panel (AID 1118); details: BSA-A647 binding, fluorescence 635 nm, higher = more signal;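 further: score merges 667 nm emission intensity and signal-to-noise per printed compound spot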
# [12] = probe aXIP binding to arrayed compounds – biochemical, NeuroSMM set, 635/667 nm fluorescence, primary screen (AID 1119); details: small-molecule microarray, higher = more signal, called active from +8 up or from −8 down;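 further: probe is the protein aXip251-270 applied at 1 µg/mL to compound-printed slides; binding of probe to printed compounds measured as 667 nm fluorescence plus signal to noise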
# [13] = probe aNOTCH3 binding on compound microarray – biochemical, small-molecule microarray, 635/667 nm fluorescence, primary screen (AID 1120); details: higher = more signal;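 further: probe is a biotin-tagged antibody raised against NOTCH3 rather than NOTCH3 protein; score merges spot fluorescence near 667 nm with spot signal to noise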
# [14] = probe aNOTCH2 binding on compound microarray – biochemical, small-molecule microarray, 635/667 nm fluorescence, primary screen (AID 1121); details: higher = more signal;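 further: score merges feature fluorescence read at 667 nm with its signal to noise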
# [15] = target: Carbonic anhydrase 2 (Homo sapiens) (UniProt P00918); experiment: compounds binding carbonic anhydrase 2 – biochemical, small-molecule microarray, Alexa647-labelled CAII, profiling panel (AID 1122); details: CAII-A647 binding fluorescence, higher = more signal
# [16] = COS7 lysate on small-molecule microarray, probe aHis, 635 nm (AID 1123); details: COS7 cell lysate, fluorescence, higher = more signal;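 further: z-score combines 667nm fluorescence intensity with signal-to-noise per printed compound spot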
# [17] = probe aLAP1 signal on lysate-treated microarray – cell lysate, small-molecule microarray, COS7 lysate, primary screen (AID 1124); details: probe aLAP1, fluorescence, higher = more signal;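 further: lysate comes from COS7 cells expressing LAP1 and is applied at 0.3 µg/mL; score merges spot fluorescence near 667 nm with signal-to-noise over triplicate slides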
# [18] = test system: Sam68 (KHDRBS1); experiment: compounds binding KHDRBS1 protein – biochemical, small-molecule microarray, 635 nm fluorescence, primary screen (AID 1125); details: higher = more signal;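 further: score merges 667 nm channel intensity with signal to noise over triplicate slides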
# [19] = test system: Chordin-like protein 2 (CHRDL2); experiment: compounds binding chordin-like 2 – biochemical, small-molecule microarray, 635 nm fluorescence, primary screen (AID 1126); details: fluorescence 635 nm, higher = more signal;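 further: printed compound slides probed with Chrdl2 protein at 4 µg/mL for 1 h at 4 C; score merges 667 nm emission intensity with signal to noise over three replicate slides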
# [20] = target: Concanavalin-A (Canavalia ensiformis) (UniProt P02866); experiment: compounds binding concanavalin A lectin – biochemical, small-molecule microarray, Alexa647 label, 635 nm, artefact control for SMM control protein annotation, primary screen (AID 1127); details: ConA-A647 binding fluorescence, higher = more signal;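 further: z combines 667 nm emission intensity with signal-to-noise across three replicate slides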
# Sequence of Concanavalin-A (Canavalia ensiformis) (P02866 whole entry, looked up): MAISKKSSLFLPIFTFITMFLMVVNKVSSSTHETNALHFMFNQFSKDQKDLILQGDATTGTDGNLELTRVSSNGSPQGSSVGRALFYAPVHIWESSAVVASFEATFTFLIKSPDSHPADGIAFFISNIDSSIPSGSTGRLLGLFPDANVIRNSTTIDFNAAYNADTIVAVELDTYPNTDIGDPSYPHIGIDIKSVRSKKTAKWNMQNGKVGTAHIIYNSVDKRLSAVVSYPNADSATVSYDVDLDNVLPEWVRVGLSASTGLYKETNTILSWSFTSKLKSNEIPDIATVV
# Sequence of Albumin (Bos taurus) (P02769 whole entry, looked up): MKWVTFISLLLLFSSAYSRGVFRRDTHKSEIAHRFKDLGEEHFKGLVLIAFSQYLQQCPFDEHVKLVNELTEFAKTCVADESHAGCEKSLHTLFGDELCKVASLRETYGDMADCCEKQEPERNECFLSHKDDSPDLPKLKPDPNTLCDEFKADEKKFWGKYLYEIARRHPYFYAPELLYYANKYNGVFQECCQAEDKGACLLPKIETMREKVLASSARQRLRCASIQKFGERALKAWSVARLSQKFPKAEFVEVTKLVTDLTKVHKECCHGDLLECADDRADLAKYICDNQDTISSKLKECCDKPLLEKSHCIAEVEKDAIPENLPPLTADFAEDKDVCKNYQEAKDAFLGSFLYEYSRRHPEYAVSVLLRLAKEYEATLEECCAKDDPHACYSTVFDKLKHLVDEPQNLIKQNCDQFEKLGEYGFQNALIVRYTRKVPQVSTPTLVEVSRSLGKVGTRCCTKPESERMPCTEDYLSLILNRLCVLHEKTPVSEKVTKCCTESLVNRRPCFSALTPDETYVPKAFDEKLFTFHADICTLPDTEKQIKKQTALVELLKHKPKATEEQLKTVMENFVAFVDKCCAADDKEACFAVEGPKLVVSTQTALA
# Sequence of Torsin-1A-interacting protein 1 (Homo sapiens) (Q5JTV8 whole entry, looked up): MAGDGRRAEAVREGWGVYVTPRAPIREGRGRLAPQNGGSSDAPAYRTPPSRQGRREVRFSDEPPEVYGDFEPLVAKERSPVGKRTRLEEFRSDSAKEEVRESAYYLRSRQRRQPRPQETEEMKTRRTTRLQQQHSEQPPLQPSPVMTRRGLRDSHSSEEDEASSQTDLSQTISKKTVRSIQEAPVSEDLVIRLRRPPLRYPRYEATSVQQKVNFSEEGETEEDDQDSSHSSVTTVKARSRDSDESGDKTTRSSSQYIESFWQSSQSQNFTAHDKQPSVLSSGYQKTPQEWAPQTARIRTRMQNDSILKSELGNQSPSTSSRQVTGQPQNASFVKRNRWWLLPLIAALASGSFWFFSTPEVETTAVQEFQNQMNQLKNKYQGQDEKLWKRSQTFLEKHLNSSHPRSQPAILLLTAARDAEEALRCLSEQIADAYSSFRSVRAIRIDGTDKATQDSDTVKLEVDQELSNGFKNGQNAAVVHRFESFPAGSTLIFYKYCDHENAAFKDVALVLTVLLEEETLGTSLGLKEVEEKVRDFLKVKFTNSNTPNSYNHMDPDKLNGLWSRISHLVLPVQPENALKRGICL
# Sequence of Alpha-bungarotoxin (Bungarus multicinctus) (P60615 whole entry, looked up): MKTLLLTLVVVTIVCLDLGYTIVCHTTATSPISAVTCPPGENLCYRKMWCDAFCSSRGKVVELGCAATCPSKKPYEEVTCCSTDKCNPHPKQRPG
# Sequence of Left-right determination factor 2 (Homo sapiens) (O00292 whole entry, looked up): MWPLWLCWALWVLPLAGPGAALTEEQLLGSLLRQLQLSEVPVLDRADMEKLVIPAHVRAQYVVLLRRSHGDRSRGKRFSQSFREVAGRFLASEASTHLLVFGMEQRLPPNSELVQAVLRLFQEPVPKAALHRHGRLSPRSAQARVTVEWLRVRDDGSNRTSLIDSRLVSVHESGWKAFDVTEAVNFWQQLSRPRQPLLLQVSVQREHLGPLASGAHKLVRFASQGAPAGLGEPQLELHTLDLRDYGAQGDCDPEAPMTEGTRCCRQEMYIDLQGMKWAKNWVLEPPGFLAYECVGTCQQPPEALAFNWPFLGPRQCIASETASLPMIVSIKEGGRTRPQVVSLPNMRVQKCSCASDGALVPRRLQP
SMILES,composite z-score [1],z-score [2],composite z-score [3],composite z-score [4],composite z-score [5],composite z-score [6],composite z-score [7],composite z-score [8],composite z-score [9],composite z-score [10],composite z-score [11],composite Z-score [12],composite z-score [13],composite z-score [14],composite z-score [15],composite z-score [16],composite z-score [17],composite z-score [18],composite z-score [19],composite z-score [20]
CC(CCC(=O)OC[C@H]1O[C@H](C#Cc2ccccc2)C=C[C@@H]1Oc1ccc(C)cc1)=NOC[C@@H](O)[C@H]1O[C@@H]2OC(C)(C)O[C@@H]2[C@H]1O,-0.263,-1.13,-0.15,-0.873,0.0923,-0.18,-0.439,-0.118,0.416,-0.469,-0.326,-0.404 (inactive),-0.2,-0.187,-0.023,-0.282,0.137,0.14,-0.532,-0.614
CCOC(=O)C[C@H]1[C@H](OC(=O)c2cc3ccccc3oc2=O)[C@@H](NC(=O)c2ccc3ccccc3n2)c2cc(OCCCO)ccc2N1C(=O)c1ccccc1,0.15,-1.4,0.473,0.218,0.179,0.0374,-0.138,0.108,1.12,0.593,0.328,0.946 (inactive),0.154,-0.0424,0.639,0.476,0.668,0.604,0.789,0.728
CC(C)CON=C1[C@H]2CCn3c(=O)n(-c4ccccc4)c(=O)n3[C@H]2[C@H](O)[C@@H]2O[C@H]12,-0.626,-2.53,0.598,-0.148,-0.687,-0.291,-0.267,-0.269,0.14,0.0478,0.348,0.131 (inactive),-0.0193,0.0145,-0.0152,-0.497,-0.544,-0.589,0.762,0.0834
CC(C)[C@@H](OCc1ccccc1)[C@H](C)C=NO[C@H](C)c1cn([C@H](CO)Cc2ccccc2)nn1,0.639,-2.09,0.521,-0.211,-0.669,-0.156,-0.0709,-0.216,0.113,0.263,0.0792,0.0599 (inactive),-0.0362,-0.163,0.0227,0.544,0.294,1.01,0.779,0.392
C=C(/C(=C/C[C@@H](OC(=O)c1ccncc1)c1ccc(OCCO)cc1)c1cnc2ccccc2c1)C(C)C,0.901,-3.18,0.466,0.193,-0.583,-0.272,-0.0234,-0.302,2.75,1.26,0.155,-0.128 (inactive),0.201,-0.134,0.675,-0.842,0.727,1.22,0.952,1.08
O=C1[C@H]2[C@H]3[C@H](O)[C@H](O)CC(=NOC[C@@H](O)COCc4ccco4)[C@H]3CC[C@H]2C(=O)N1Cc1ccc2c(c1)OCO2,-0.532,-0.385,1.37,-1.37,-2.03,-0.119,-0.349,-0.278,0.13,-0.147,-0.244,-0.377 (inactive),-0.29,-0.17,-0.441,-0.385,0.311,0.0595,1.49,-1.26
CC1CC/C=C\[C@H]2OC34C=CCN(C(C)C)C(=O)[C@H]3N(CCCO)C(=O)[C@@H]4C2C(=O)O1 (stereo not given in full),-0.249,-0.513,-0.523,-1.04,0.271,-0.184,-0.181,-0.0898,0.646,-1.54,0.468,-1.03 (inactive),-0.0018,-0.0621,0.9,0.702,0.962,-0.499,-0.951,-1.74
CO[C@H]1COC(=O)[C@@H]2CCCN2C(=O)CC=C[C@@H](C)[C@H](OC)COC(=O)CC=C[C@@H]1C,0.589,1.34,1.47,-2.29,-2.06,-0.117,-0.0904,-0.156,-0.298,-0.394,-0.806,1.31 (inactive),0.0753,-0.0931,-0.235,-0.0693,0.0482,1.28,1.38,-1.28
C=C(COC)/C(=C/C[C@H](OC(=O)c1ccncc1)c1ccc(CO)o1)c1cc(C(=O)OC)ccc1OC,0.822,-0.718,0.208,0.0845,-0.409,-0.0107,-0.0553,-0.0446,0.0683,0.318,0.439,0.515 (inactive),0.0222,-0.0255,0.554,1.17,0.347,1.15,0.79,0.889
CCOC(=O)CCN1C(=O)[C@H]2[C@H]3[C@H](O)[C@H](O)CC(=NOC[C@@H](O)COCc4ccco4)[C@@H]3CC[C@H]2C1=O,0.201,0.395,-0.157,0.2,0.369,-0.0462,-0.223,-0.0381,0.657,0.557,0.723,-0.244 (inactive),-0.0932,-0.124,0.214,0.171,0.256,0.0665,0.457,0.318
Cn1c(=O)n2n(c1=O)[C@H]1[C@H](O)[C@@H]3O[C@@H]3C(=NOC[C@@H](O)COCc3ccco3)[C@H]1CC2,0.499,0.481,0.83,0.132,-0.844,-0.216,-0.468,0.964,0.314,0.318,0.125,-0.383 (inactive),0.236,-0.208,-0.142,0.145,-0.0856,0.373,0.535,0.59
